Results filed as inconclusive are left out. Values without a mark were called inactive. Activity calls are given as the source filed them. Calls follow the shape of the dose curve; as a rule, active = well fitted inhibition curve with a large enough effect; inconclusive = small, poorly fitted or top-dose-only effect, or effect the other way; inactive = no such curve, though single readings can be large or run the other way.
Assay: Quantitative high throughput screen for delayed death inhibitors of the malarial parasite plastid, 96 hour incubation (AID 488745); also: nearly all actives have a fitted effect of over 70% in size
Conditions: Plasmodium falciparum growth; series mostly up to 28.7 µM; activity change, negative = inhibition: at the top concentration
Source text: NIH Molecular Libraries Probe Production Network [MLPCN]
NIH Chemical Genomics Center [NCGC]
Assay Provider: David Fidock and Eric Ekland, Columbia University
The goal of this screen is to discover new antimalarial compounds that act by inhibiting the development of the apicoplast in the malarial parasite Plasmodium falciparum. The biochemical processes that make this organelle essential for erythrocytic stage parasites are not well understood. However, antibiotics such as azithromycin and tetracycline, which target the apicoplast translational machinery, have a potent antimalarial effect.
We have developed a cell-based assay that measures parasite growth based on the expression of an integrated copy of a firefly luciferase reporter. To detect small molecules that cause this 'delayed death' phenotype, erythrocytes infected with the luciferase-expressing parasites were incubated with compounds for either one or two generations, corresponding to 48 and 96 hours, respectively. Compounds that inhibit parasite growth in the second generation, but not the first, should be enriched in antimalarials that target the apicoplast. Growth inhibition is detected by a decrease in luciferase activity
Four microliters of culture medium (RPMI 1640 with 0.5% w/v Albumax (GIBCO), 24 mM sodium bicarbonate and 10 ug/mL gentamycin) were dispensed by a Multi-drop Combi into white solid 1536-well plates (Grenier) and 23 nL compound was added by a pin tool. Four microliters of infected erythrocytes (2% hematocrit, 0.1% parasitemia final concentration) in culture medium were dispensed and the plates incubated for 96 hours at 37 C in 5% CO2. Two microliters of luciferase detection reagent was added and luminescence was detected by a ViewLux (PerkinElmer) reader
% is scaled to controls: 0 for no effect and ±100 for the full control effect; potency is read from the fitted curve at half-maximal effect.

Compound | activity change, negative = inhibition | Potency
COc1cc(CCN)ccc1O | -2.54% | 
CN1CCN(c2ccc3ccccc3n2)CC1 | 25.9% | 
COc1ccc2[nH]cc(CCN(C)C)c2c1 | 25.4% | 
CN1CCc2cccc3c2C1Cc1ccc(O)c(O)c1-3 (stereo not given) |  | 2940 nM (active)
N#CC(C#N)=Cc1ccc([N+](=O)[O-])c(O)c1 | 0.566% | 
C=CCN1CCC2(C)c3cc(O)ccc3CC1C2C (stereo not given) | -26.3% | 
CC(=O)OCC1=C(C(=O)[O-])N2C(=O)[C@@H](NC(=O)CCC[C@@H](N)C(=O)[O-])[C@H]2SC1.[Zn+2] | 11.7% | 
N[C@@H](Cn1cc(I)c(=O)[nH]c1=O)C(=O)O | 2.76% | 
O=[N+]([O-])c1ccc(O[C@@H]2O[C@H](CO)[C@@H](O)[C@H](O)[C@H]2F)c([N+](=O)[O-])c1 | -34.1% | 
N#C/C(=C\c1ccc(O)c(O)c1)C(=O)NCCCNC(=O)/C(C#N)=C/c1ccc(O)c(O)c1 |  | 8280 nM (active)
COc1ccc(-n2nc(C(F)(F)F)cc2-c2ccc(Cl)cc2)cc1 | -29.4% | 
CNCC[C@H](Oc1ccc(C(F)(F)F)cc1)c1ccccc1 |  | 1170 nM (active)
CC(C)NCC(O)COc1cccc2ccccc12 (stereo not given) | 4.56% | 
COc1ccc(CCN)cc1O | -0.505% | 
N[C@H](CCCCCP(=O)(O)O)C(=O)O | 0.18% | 

Reference: PubChem BioAssay (NCATS)
